What all share (experiment): DAPPL (digital affinity profiling via proximity ligation, sequencing); 10 mM Tris-HCl pH 7.5, 50 mM NaCl, 1 mM DTT, 4% glycerol, room temperature, 30 min; GST-TFs on glutathione beads, 16-mer random dsDNA library, 0.1% formaldehyde crosslink after washing; high values mean tight binding
The target of assay [1] is T1, FEV (Homo sapiens, UniProt Q99581 1-238).
T1 sequence: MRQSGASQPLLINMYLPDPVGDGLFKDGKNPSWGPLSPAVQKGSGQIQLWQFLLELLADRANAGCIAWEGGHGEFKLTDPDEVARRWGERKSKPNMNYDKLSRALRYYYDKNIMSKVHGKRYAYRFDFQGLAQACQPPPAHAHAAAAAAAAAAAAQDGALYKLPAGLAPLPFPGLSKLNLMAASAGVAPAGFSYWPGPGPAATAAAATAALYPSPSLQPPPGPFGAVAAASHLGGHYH
The note with it: protein: recombinant; tags: N-terminal GST; dsDNA, one strand shown. The method, boiled down: (§1)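 A tag-only sample was pooled with DNA-barcoded human transcription factors that had been expressed in yeast as GST fusions and captured on glutathione beads. The pools were incubated for 30 min at room temperature with 200 nmole of a random double-stranded 16-mer DNA library in Tris/NaCl/DTT/glycerol buffer, then washed, crosslinked with 0.1% formaldehyde, proximity-ligated (BsaI/T4 ligase, 1 h, 37 °C), PCR-amplified and sequenced on an Illumina NextSeq500. Binding signal is each hexamer's read frequency for a factor divided by its frequency for the tag-only sample.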

Assay [2] concerns the target ETV5 (Homo sapiens, UniProt P41161 1-510). The note with it: protein: recombinant; tags: N-terminal GST; dsDNA, one strand shown. The method, boiled down:
as §1

Assay [3] has as its target HSF1 (Homo sapiens, UniProt Q00613 1-529). The following applies: protein: recombinant; tags: N-terminal GST; chain copies: 3; dsDNA, one strand shown. The method, boiled down: as §1
Assay [4] deals with T2, SPIC (Homo sapiens, UniProt Q8N5J4 1-248).
T2 sequence: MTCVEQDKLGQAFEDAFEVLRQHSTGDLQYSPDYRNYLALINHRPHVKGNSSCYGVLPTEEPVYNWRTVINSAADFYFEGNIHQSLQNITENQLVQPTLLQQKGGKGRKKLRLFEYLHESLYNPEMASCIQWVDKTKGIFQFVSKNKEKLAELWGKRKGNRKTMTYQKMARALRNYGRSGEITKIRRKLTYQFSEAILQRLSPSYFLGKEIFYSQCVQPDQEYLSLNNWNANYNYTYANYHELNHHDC
The following applies: protein: recombinant; tags: N-terminal GST; dsDNA, one strand shown. The method, boiled down: as §1

Assay [5] has as its target ELF4 (Homo sapiens, UniProt Q99607 1-663). The note with it: protein: recombinant; tags: N-terminal GST; dsDNA, one strand shown. The method, boiled down: as §1
Assay [6] addresses T3, ELK4 (Homo sapiens, UniProt P28324-2 1-405).
T3 sequence: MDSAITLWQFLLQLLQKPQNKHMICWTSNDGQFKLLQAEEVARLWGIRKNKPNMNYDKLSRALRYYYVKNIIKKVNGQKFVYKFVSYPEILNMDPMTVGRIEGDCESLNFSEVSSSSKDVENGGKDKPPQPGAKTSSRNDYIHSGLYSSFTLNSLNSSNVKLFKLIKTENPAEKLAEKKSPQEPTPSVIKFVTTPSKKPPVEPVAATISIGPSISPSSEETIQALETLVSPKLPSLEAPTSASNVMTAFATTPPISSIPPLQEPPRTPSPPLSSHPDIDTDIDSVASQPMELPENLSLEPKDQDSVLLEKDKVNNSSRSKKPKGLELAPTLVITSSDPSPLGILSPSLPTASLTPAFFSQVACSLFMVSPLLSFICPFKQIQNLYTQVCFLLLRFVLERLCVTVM
The note with it: protein: recombinant; tags: N-terminal GST; dsDNA, one strand shown. The method, boiled down: as §1

For assay [7], the target named is T4, ETV2 (Homo sapiens, UniProt O00321 1-342).
T4 sequence: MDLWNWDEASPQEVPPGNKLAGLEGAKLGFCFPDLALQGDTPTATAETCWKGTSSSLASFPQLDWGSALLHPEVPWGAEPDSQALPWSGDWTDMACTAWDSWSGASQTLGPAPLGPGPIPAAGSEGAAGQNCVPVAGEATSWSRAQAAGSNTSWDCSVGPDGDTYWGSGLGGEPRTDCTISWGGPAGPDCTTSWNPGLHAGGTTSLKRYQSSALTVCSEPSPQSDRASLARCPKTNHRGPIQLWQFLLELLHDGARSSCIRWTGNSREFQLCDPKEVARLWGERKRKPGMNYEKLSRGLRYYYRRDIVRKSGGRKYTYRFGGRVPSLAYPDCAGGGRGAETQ
The following applies: protein: recombinant; tags: N-terminal GST; dsDNA, one strand shown. The method, boiled down:
as §1

The target of assay [8] is T5, ELF3 (Homo sapiens, UniProt P78545 1-371).
T5 sequence: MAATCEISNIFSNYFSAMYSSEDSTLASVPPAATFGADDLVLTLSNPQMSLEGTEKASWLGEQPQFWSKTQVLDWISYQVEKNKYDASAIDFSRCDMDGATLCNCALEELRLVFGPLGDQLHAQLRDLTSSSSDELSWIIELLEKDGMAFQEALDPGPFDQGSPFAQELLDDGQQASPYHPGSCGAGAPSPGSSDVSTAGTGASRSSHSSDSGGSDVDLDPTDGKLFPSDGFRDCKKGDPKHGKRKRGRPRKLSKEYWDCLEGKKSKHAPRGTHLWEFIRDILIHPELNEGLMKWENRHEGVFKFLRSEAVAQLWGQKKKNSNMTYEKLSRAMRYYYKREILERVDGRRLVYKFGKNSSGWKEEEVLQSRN
The following applies: protein: recombinant; tags: N-terminal GST; dsDNA, one strand shown. The method, boiled down: as §1

Assay [9] has as its target CRX (Homo sapiens, UniProt O43186 1-299). The following applies: protein: recombinant; tags: N-terminal GST; dsDNA, one strand shown. The method, boiled down: as §1
Assay [10] addresses ETV1 (Homo sapiens, UniProt P50549 1-477). The note with it: protein: recombinant; tags: N-terminal GST; dsDNA, one strand shown. The method, boiled down:
as §1

Assay [11] addresses T6, ERF (Homo sapiens, UniProt P50548 1-548).
T6 sequence: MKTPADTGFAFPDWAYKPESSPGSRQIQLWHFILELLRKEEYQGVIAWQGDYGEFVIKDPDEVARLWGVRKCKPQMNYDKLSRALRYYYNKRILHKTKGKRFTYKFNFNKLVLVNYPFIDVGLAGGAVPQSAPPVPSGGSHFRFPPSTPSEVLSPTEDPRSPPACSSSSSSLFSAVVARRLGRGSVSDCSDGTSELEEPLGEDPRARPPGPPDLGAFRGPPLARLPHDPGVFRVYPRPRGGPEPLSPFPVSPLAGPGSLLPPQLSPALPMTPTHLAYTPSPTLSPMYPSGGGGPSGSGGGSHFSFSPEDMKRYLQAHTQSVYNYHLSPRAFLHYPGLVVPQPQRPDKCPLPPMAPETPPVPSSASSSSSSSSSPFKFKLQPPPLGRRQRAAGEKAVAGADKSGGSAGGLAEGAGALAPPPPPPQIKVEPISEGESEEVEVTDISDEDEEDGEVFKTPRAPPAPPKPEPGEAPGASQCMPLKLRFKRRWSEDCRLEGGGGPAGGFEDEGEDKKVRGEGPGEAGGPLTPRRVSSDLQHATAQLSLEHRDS
The note with it: protein: recombinant; tags: N-terminal GST; dsDNA, one strand shown. The method, boiled down: as §1

In assay [12] the target is T7, ETV3L (Homo sapiens, UniProt Q6ZN32 1-361).
T7 sequence: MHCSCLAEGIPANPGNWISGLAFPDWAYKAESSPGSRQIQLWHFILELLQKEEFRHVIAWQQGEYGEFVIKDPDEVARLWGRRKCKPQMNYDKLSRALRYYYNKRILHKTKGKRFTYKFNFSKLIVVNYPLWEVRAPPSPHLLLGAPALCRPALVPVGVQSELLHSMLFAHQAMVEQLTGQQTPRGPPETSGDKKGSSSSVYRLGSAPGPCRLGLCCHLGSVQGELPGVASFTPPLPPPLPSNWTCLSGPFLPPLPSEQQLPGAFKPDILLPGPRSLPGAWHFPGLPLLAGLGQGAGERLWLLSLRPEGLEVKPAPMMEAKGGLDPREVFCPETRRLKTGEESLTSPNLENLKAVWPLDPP
The following applies: protein: recombinant; tags: N-terminal GST; dsDNA, one strand shown. The method, boiled down: as §1

The target of assay [13] is T8, ETS2 (Homo sapiens, UniProt P15036 1-469).
T8 sequence: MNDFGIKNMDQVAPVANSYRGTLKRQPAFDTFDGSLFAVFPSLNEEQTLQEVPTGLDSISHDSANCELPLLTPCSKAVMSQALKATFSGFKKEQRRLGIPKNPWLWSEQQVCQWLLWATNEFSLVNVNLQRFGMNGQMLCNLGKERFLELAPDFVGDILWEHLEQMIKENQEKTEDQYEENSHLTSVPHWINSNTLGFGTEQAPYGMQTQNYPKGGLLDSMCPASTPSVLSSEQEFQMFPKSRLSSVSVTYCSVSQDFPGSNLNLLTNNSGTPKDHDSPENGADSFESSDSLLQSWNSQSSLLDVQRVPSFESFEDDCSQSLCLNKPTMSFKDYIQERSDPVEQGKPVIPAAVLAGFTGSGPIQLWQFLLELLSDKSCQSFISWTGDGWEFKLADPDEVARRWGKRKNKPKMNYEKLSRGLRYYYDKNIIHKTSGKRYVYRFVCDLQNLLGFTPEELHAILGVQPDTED
The note with it: protein: recombinant; tags: N-terminal GST; dsDNA, one strand shown. The method, boiled down: as §1

Assay [14] concerns the target T9, SPDEF (Homo sapiens, UniProt O95238 1-335).
T9 sequence: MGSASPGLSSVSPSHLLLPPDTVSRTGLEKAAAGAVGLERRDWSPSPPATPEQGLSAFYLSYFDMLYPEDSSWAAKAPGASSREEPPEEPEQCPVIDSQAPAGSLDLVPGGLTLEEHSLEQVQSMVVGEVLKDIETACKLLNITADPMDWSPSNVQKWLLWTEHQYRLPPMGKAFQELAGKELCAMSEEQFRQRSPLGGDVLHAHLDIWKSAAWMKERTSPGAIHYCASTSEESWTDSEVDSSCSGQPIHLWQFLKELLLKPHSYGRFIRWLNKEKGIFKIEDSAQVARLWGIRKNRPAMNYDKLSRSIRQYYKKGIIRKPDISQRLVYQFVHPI
The note with it: protein: recombinant; tags: N-terminal GST; dsDNA, one strand shown. The method, boiled down:
as §1

Assay [15] has as its target T10, ETV7 (Homo sapiens, UniProt Q9Y603 1-341).
T10 sequence: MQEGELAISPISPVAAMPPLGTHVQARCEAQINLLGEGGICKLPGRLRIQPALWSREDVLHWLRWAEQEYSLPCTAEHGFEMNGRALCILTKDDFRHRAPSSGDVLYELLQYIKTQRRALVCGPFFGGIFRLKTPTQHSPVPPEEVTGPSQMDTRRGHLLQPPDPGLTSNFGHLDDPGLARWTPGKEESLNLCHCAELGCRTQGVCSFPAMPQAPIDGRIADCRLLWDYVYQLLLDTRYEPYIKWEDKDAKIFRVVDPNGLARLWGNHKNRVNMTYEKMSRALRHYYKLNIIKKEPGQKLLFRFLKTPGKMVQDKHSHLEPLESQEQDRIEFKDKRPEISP
The following applies: protein: recombinant; tags: N-terminal GST; dsDNA, one strand shown. The method, boiled down: as §1

Assay [16] concerns the target T11, ELF5 (Homo sapiens, UniProt Q9UKW6-2 1-255).
T11 sequence: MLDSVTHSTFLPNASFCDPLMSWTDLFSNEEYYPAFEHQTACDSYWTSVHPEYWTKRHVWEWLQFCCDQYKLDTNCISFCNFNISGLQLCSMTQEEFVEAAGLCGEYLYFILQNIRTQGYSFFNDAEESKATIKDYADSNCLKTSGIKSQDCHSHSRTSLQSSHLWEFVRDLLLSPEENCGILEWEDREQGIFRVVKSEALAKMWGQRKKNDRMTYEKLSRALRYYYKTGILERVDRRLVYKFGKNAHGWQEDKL
The note with it: protein: recombinant; tags: N-terminal GST; dsDNA, one strand shown. The method, boiled down:
as §1

Assay [17] deals with T12, ETV3 (Homo sapiens, UniProt P41162-2 1-143).
T12 sequence: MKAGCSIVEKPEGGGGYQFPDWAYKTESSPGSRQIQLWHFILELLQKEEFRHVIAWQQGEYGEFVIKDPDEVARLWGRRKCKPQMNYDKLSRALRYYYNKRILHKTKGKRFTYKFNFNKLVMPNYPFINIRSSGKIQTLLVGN
The following applies: protein: recombinant; tags: N-terminal GST; dsDNA, one strand shown. The method, boiled down:
as §1

Assay [18] concerns the target ETV6 (Homo sapiens, UniProt P41212 1-452). The note with it: protein: recombinant; tags: N-terminal GST; dsDNA, one strand shown. The method, boiled down:
as §1

This note sets out measurements from PMC7862700, “An all-to-all approach to the identification of sequence-specific readers for epigenetic DNA modifications on cytosine”.

Chain of ELF4 (Q99607 whole entry): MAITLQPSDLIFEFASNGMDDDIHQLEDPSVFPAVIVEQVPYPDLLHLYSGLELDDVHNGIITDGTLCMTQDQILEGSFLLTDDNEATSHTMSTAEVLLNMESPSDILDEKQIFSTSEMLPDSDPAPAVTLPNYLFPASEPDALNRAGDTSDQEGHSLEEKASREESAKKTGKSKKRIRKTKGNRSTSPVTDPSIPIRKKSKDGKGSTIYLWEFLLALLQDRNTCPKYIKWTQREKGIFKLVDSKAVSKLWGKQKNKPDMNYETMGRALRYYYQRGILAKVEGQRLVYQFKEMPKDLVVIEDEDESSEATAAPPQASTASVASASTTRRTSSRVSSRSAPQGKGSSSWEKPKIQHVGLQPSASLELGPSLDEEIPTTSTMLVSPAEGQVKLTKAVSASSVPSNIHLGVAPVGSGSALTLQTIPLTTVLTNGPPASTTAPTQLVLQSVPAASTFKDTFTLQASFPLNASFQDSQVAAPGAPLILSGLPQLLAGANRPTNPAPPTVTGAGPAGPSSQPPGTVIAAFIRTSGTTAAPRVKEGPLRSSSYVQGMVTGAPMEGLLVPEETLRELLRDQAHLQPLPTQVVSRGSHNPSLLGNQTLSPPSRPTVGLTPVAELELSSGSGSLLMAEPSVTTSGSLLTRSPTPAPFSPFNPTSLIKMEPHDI
Chain of CRX (O43186 whole entry): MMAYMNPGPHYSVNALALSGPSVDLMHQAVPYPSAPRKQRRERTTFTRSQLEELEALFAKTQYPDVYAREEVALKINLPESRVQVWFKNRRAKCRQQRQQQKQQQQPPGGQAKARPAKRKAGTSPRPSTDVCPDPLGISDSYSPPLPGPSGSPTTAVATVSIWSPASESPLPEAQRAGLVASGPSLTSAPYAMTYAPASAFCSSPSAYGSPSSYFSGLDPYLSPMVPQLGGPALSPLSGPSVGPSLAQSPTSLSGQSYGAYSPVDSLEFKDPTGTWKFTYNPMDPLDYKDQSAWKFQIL
Chain of ETV6 (P41212 whole entry): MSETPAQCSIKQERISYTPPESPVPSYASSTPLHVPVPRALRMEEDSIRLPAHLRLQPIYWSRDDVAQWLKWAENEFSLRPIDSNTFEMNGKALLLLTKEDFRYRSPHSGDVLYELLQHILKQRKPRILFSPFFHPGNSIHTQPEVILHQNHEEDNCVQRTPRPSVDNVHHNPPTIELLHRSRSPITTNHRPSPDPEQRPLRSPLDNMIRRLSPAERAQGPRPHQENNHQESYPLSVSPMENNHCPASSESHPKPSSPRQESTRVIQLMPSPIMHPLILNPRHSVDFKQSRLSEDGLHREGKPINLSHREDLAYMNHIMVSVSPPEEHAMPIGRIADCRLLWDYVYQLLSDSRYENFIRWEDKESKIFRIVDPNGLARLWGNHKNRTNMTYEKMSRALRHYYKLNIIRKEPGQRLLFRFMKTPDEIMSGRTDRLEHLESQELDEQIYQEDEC
Chain of ETV1 (P50549 whole entry): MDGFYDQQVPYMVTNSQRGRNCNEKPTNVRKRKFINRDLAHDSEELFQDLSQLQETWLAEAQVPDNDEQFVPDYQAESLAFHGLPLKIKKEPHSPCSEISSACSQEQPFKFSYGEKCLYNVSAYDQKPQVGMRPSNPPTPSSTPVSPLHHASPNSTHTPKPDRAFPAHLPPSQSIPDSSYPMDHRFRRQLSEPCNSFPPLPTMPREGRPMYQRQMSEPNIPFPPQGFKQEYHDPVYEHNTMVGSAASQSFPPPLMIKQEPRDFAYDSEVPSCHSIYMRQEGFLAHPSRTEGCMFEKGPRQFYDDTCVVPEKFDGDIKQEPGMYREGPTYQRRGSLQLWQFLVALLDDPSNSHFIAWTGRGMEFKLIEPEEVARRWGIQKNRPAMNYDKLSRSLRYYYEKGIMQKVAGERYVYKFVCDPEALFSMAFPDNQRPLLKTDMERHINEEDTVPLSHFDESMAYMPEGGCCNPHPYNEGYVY
Chain of ETV5 (P41161 whole entry): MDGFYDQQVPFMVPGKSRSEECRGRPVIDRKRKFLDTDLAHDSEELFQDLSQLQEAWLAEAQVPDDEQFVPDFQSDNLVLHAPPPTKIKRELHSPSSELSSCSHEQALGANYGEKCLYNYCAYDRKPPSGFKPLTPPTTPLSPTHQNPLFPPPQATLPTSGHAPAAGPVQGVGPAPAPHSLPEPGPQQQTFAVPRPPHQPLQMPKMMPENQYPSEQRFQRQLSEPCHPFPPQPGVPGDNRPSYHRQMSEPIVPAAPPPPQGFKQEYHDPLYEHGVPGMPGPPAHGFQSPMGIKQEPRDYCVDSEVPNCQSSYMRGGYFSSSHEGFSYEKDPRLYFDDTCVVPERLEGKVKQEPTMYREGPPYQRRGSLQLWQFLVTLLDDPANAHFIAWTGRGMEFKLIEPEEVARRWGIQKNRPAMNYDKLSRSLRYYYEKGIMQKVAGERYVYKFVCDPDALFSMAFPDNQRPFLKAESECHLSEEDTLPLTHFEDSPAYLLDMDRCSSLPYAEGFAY
Chain of HSF1 (Q00613 whole entry): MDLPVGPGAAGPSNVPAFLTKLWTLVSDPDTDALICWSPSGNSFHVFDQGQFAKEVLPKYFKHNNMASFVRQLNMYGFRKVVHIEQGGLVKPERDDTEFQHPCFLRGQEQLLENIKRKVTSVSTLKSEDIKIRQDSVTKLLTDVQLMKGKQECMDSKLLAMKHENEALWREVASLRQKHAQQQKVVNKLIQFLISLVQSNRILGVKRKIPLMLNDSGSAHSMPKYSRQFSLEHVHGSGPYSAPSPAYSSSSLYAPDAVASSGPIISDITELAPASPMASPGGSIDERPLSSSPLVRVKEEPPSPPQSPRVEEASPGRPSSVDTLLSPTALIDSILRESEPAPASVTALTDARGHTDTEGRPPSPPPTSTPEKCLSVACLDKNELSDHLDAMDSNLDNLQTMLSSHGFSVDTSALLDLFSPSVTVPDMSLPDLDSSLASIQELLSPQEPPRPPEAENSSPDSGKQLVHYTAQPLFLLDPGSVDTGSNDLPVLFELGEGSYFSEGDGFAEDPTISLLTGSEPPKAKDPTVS

For ATTACC, the binding signal is 1.25 fold enrichment (6-mer frequency, TF over GST control) in assay [1]; 1.36 fold enrichment (6-mer frequency, TF over GST control) in [2]; 1.58 fold enrichment (6-mer frequency, TF over GST control) in assay [3]; 1.26 fold enrichment (6-mer frequency, TF over GST control) in assay [4]; 1.17 fold enrichment (6-mer frequency, TF over GST control) in [5]; 1.21 fold enrichment (6-mer frequency, TF over GST control) in [6]. The binding signal in assay [7] is 1.4 fold enrichment (6-mer frequency, TF over GST control); in assay [8], 1.1 fold enrichment (6-mer frequency, TF over GST control); in assay [9], 2.17 fold enrichment (6-mer frequency, TF over GST control); in assay [10] it was 1.23 fold enrichment (6-mer frequency, TF over GST control); in [11], 1.18 fold enrichment (6-mer frequency, TF over GST control); in assay [12], 1.2 fold enrichment (6-mer frequency, TF over GST control). Besides, the binding signal was 1.27 fold enrichment (6-mer frequency, TF over GST control) in assay [13]; 1.18 fold enrichment (6-mer frequency, TF over GST control) in assay [14]; 1.28 fold enrichment (6-mer frequency, TF over GST control) in assay [15]; 1.32 fold enrichment (6-mer frequency, TF over GST control) in assay [16]; 1.31 fold enrichment (6-mer frequency, TF over GST control) in [17]; 1.33 fold enrichment (6-mer frequency, TF over GST control) in assay [18].
